{"source": "PubChem BioAssay (EPA / NIEHS)", "note": "Active and inactive are the calls of the source. How the source made its calls: active means hit-call score of the fitted dose curve at least 0.9, where 1 is the maximum; inconclusive means response in the unintended direction; inactive means score below 0.9.", "data": [{"test": "CPHEA_Stoker_NIS_Cytotoxicity: Cytotoxicity Assessment for CPHEA's Radioactive Iodide Uptake (RAIU) Assay for Sodium/Iodide Symporter (NIS) Inhibition, Stoker and Laws Labs (AID 2283897);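 on AC50: active means loss of ATP signal versus DMSO meaning cytotoxicity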", "description": "CPHEA_Stoker_NIS is a cell-based, single-readout assay that uses hNIS-HEK293T-EPA, a novel human kidney cell line expressing human NIS, with measurements taken at 2 hours after chemical dosing in a 96-well plate. This radioactive iodide uptake (RAIU) assay is used to identify inhibitors of NIS-mediated iodide uptake. A parallel cytoxicity assay (Cell Titer Glo, Promega) was also run in the same cell line.CPHEA_Stoker_NIS_Cytotoxicity is one of 2 assay components measured from the CPHEA_Stoker_NIS assay. It is designed to make measurements of atp content, a form of viability reporter, as detected with bioluminescence signals by Luciferase-coupled ATP quantitation technology.Data from the assay component CPHEA_Stoker_NIS_Cytotoxicity was analyzed at the endpoint, CPHEA_Stoker_NIS_Cytotoxicity, in the positive analysis fitting direction relative to DMSO as the negative control and baseline of activity. Using a type of viability reporter, measures of ATP content for loss-of-signal activity can be used to understand the viability. To generalize the intended target to other relatable targets, this assay endpoint is annotated to the cell cycle intended target family, where the subfamily is cytotoxicity.\nhNIS-HEK293T-EPA cells were seeded with a MultiFlo FX dispenser (BioTek, Winooski, VT) into ScintiPlate-96 microplates (Perkin Elmer, Waltham, MA) at a density of 4.0x10^4 cells per well in 200uL growth media and incubated for 40 hours before experimentation. On day of the assay, carrier-free 125I (Perkin-Elmer, Waltham, MA; specific activity: 17.4Ci/mg) was diluted with Hanks' balanced salt solution (Sigma, St. Louis, MO) supplemented with 10mM HEPES (uptake buffer; pH 7.4) at 5uCi/mL (288pg 125I/mL uptake buffer; 2.30nM). The assay was initiated by washing cells twice with 200uL uptake buffer using a 96-well Tecan HydroSpeed plate washer (Tecan, Mannedorf, Switzerland). Uptake buffer (59.7uL) was then added back to each well. Chemical samples (350nL at 200X) were administered using the HDR tool as previously described to achieve a 1X chemical/0.5% final DMSO concentration with subsequent addition of 10uL of 125I dilution (final [125I]: 329pM; 2.88pg/well) for a final reaction volume of 70uL/well. Cells were incubated at room temperature for 2 hours and then washed twice with 200uL ice cold uptake buffer. All uptake buffer was aspirated from wells, plates were sealed, and read on a MicroBeta2 plate reader (Perkin Elmer, Waltham, MA) using a detection protocol to measure CPM corresponding to intracellular 125I concentration. Each chemical concentration (0.001, 0.01, 0.1, 1.0, 10, and 100uM) was assayed in triplicate with three independent biological replicate plates (3 sequential cell passages). Additionally, a concentration response of NaClO4 (0.001, 0.01, 0.1, 1.0, 10, and 100uM) served as a positive control inhibition curve on each RAIU assay plate. DMSO control wells were assayed on each plate as a measure of maximum iodide uptake for normalization and determination of intra- and inter-assay variation. (Toxicol In Vitro, 2017, 40:66-78).", "values": [{"smiles": "CCCCCCCCCc1ccc(OCCO)cc1", "AC50": "24.3 µM (active)"}, {"smiles": "CCCCCCCCCCCCCC[P+](CCCC)(CCCC)CCCC", "AC50": "15.9 µM (active)"}, {"smiles": "O=C(c1ccccc1)c1ccc(O)cc1O", "outcome": "inactive"}, {"smiles": "CCCCCCCC/C=C\\CCCCCCCC(=O)N(C)CC(=O)O", "outcome": "inactive"}, {"smiles": "CCC(Cc1c(I)cc(I)c(N)c1I)C(=O)O", "note": "(centres undefined)", "outcome": "inactive"}, {"smiles": "CCN=c1cc2oc3cc(NCC)c(C)cc3c(-c3ccccc3C(=O)OCC)c-2cc1C", "AC50": "30.8 µM (active)"}, {"smiles": "CCCCCCCCCCCCC[N+](C)(C)Cc1ccccc1", "outcome": "inactive"}, {"smiles": "C[C@]12CC[C@H]3C(=CCc4cc(O)ccc43)[C@@H]1CCC2=O", "outcome": "inactive"}, {"smiles": "COCCOCCC[Si](C)(O[Si](C)(C)C)O[Si](C)(C)C", "outcome": "inactive"}, {"smiles": "CC(C)Nc1ccc(NC(C)C)c2c1C(=O)c1ccccc1C2=O", "AC50": "15.3 µM (active)"}, {"smiles": "CCCCCCCCn1sc(Cl)c(Cl)c1=O", "outcome": "inactive"}, {"smiles": "O=C1C=CC(=O)N1c1ccccc1", "AC50": "81.6 µM (active)"}, {"smiles": "CCc1cc(Cc2cc(CC)c(N)c(CC)c2)cc(CC)c1N", "outcome": "inactive"}, {"smiles": "CCN=C1C=CC(=C(c2ccc(N(CC)CC)cc2)c2ccc(N(CC)CC)cc2)c2ccccc21", "AC50": "10 µM (active)"}]}]}
